Pin1 inh: blocks the human prolyl isomerase Pin1. Pin1 FP peptide displacement, HiFluor488, 10 min. Potency, µM (top dose mostly 115 µM), actives largely listed as inhibitors. hit rate 0.009% among 390,000. Q13526; active means well fitted inhibition curve with a large enough effect in the polarisation, with a control signal flat, not every such curve was filed as active; inconclusive means small, poorly fitted or top-dose-only effect, or effect the other way, or a change in a side signal; inactive means no such curve, though single readings can be large or run the other way; the % refers to the polarisation
PGK inhibitor: blocks T. brucei phosphoglycerate kinase; PGK/GAPDH coupled, Kinase-Glo luminescence, 60 min; Potency, µM (series often up to 57.5 µM), most hits filed as inhibitors; hit rate 0.043% among 380,000; further: nearly all actives have a fitted effect of over 60% in size
Target sequence (P07378 whole entry, looked up): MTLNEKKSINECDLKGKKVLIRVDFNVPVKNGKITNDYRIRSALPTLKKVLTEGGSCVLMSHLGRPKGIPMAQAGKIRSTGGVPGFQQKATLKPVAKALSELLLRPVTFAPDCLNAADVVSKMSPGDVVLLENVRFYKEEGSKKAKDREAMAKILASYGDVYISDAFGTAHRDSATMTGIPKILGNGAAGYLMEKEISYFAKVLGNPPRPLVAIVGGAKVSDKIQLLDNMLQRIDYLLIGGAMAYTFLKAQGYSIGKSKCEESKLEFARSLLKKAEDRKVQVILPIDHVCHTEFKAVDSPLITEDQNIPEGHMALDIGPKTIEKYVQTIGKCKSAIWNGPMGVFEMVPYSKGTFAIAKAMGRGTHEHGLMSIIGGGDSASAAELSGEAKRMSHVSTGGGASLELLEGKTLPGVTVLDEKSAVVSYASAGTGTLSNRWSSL
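Recombinant glycosomal PGK reaction used 1,3-bisphosphoglycerate generated in-well by GAPDH (100nM final) in 100mM TEA pH 7.6, 5mM MgCl2, 0.01% Tween-20. After 60 minutes at room temperature, ATP was read by Kinase-Glo Plus luminescence end-point.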
Anesthetic bind: binds horse apoferritin like a general anesthetic; P02791; apoferritin/1-aminoanthracene competitive binding, fluorescence; Potency, µM (series often up to 77.5 µM), hits mostly inhibitors; hit rate 0.074% among 350,000; AID 485281; further: nearly all actives have a fitted effect of over 20% in size
Target sequence (P02791 2-175 limits assumed): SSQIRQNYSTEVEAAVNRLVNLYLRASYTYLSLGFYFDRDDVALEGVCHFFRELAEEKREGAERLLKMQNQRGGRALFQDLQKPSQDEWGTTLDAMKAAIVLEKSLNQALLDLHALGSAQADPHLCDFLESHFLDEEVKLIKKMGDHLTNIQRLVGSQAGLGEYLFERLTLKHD
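Steps: apoferritin (10 uM) was premixed with half-saturated 1-AMA in PBS, compounds were pin-transferred, plates stood 10 min at room temperature, fluorescence was read at 380/535 nm, and curves were fitted with a Hill equation.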
FEN1 inh: blocks human flap endonuclease 1; P39748; Recombinant FEN1 flap cleavage, fluorescence, 15 min; hit rate 0.35% among 390,000; Potency, µM (doses to about 114 µM), usual class: inhibitors; further: nearly all actives have a fitted effect of over 65% in size
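Read-out was taken twice, immediately and after 15 min, following addition of 50 nM substrate to 10 nM FEN1 that had sat with test compound for 15 min at room temperature. Curves came from a four-parameter Hill model.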
B2AR arrestin: agonists driving beta-arrestin recruitment to human beta2-adrenergic receptor. hit rate 0.02% among 330,000. P07550. Potency, µM (titrated, usually from 46.1 µM), hits mostly activators. beta-arrestin recruitment to beta2AR, cell-based reporter; further: nearly all actives have a fitted effect of over 65% in size
BCR signal inh: blocks chronic active B-cell receptor signaling | hit rate 0.05% among 340,000 | ABC-DLBCL IkBa-CBG/CBR reporter, luminescence ratio, 4 h | Potency, µM (doses to about 46.1 µM), most hits filed as inhibitors; active means well fitted inhibition curve with a large enough effect in the signal ratio, with a control signal flat, not every such curve was filed as active; inconclusive means small, poorly fitted or top-dose-only effect, or effect the other way, or a change in a side signal; the % refers to the signal ratio
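TMD8 human ABC-DLBCL cells with doxycycline-inducible IκBα–green luciferase fusion and unfused red luciferase, in 0.5% FBS medium; compounds up to 46 uM, 4 h at 37C. Green/red luminescence ratio, filter-overlap corrected, fitted to concentration-response curves.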
Numbers stand for hits; - = inactive; ? = inconclusive; . = not tested or not shown. Only some compounds are listed: those with a hit (about 0.45% of all), similar ones and a draw of the others. Unless noted, the call rests on the fitted dose curve; in most records, active means well fitted curve in the direction sought with a large enough effect; inconclusive means small, poorly fitted or top-dose-only effect, or another doubt; inactive means no such curve, though single readings can be large; an effect the other way counts as inactive or inconclusive.

SMILES | Pin1 inh | PGK inhibitor | Anesthetic bind | FEN1 inh | B2AR arrestin | BCR signal inh
O=C(O)c1ccc(-c2ccc(/C=C3\NC(=O)N(Cc4ccc(Cl)cc4)C3=O)o2)cc1Cl | . | 25µM | - | 28µM | - | -
CN(C)c1cccc(-c2cc(N3CCC(C(N)=O)CC3)ncn2)c1 | - | . | . | . | . | .
CC12CCC(=O)N1C(C(=O)Nc1nnc(SCc3ccc(F)cc3)s1)CS2 (stereo not given) | - | - | 22µM | - | - | -
O=C1CCCC2=C1C1(CCS(=O)(=O)C1)N=C(Nc1nc3ccccc3o1)N2 (stereo not given) | - | . | . | . | . | .
O=C1c2ccccc2C(=O)N1c1cccc2cnccc12 | - | . | . | . | . | .
O=C1CCc2cc(S(=O)(=O)Nc3ccccn3)ccc2N1 | - | . | . | . | . | .
COc1cc(N=Nc2cccc(S(N)(=O)=O)c2)c2ccccc2c1N | ? | - | - | 45µM | - | ?
Cc1cc(C)c(C)c(C(=O)C2OC(=O)C(C)(C)C(=O)C2(C)C)c1C (stereo not given) | - | - | - | - | - | ?
C=CCSc1nnc(NC(=O)C2CSC3(C)CCC(=O)N23)s1 (stereo not given) | - | - | . | - | - | -
Oc1ccc(CNCc2ccc3c(c2)OCO3)c2cccnc12 | . | . | . | . | - | 15µM
S=C(NCCCNc1ccc(Br)cn1)NCCCc1cnc[nH]1 | - | . | . | . | . | .
COc1cc2c(cc1OC)C(CC#N)=NC(C)(C)C2 | - | - | - | - | - | 16µM
CN(C)c1ncc(C2=C(Cl)C(=O)C(N3CCCC3)=C(Cl)C2=O)s1 | ? | - | . | 50µM | . | .
Cn1c2cc(CO)sc2c2cnn(Cc3ccccc3F)c(=O)c21 | - | . | . | . | . | .
O=C(O)c1ccccc1NS(=O)(=O)c1cccc(-n2sc3ccccc3c2=O)c1 | - | - | - | 89µM | - | ?
CC(C)COc1ccc(-c2nn(-c3ccccc3)cc2/C=C2/SC(=S)N(CC(=O)O)C2=O)cc1 | - | - | - | - | - | -
COc1ccc(-c2nc3ccccc3c(=O)n2Cc2ccccc2)cc1CNc1ccc(NC(C)=O)cc1 | - | . | . | . | . | .
COc1ccccc1CNC(=O)COC(=O)c1cc(C)nc2ccccc12 | - | - | . | - | - | -
O=C(O)COc1ccc(C(=O)c2cccs2)c(Cl)c1Cl | . | . | - | . | . | .
Cc1ccc(/C=C2/C(=O)c3ccc(C(=O)O)cc3C2=O)o1 | ? | ? | - | 25µM | - | ?
Cc1ccc(-c2csc3nc4c5ccccc5c(NCCCN5CCOCC5)nn4c(=O)c23)cc1 | . | . | - | . | - | -
Cc1c(C(=O)O)c(O)cc2c1C(=O)c1c(O)c([C@H]3O[C@H](CO)[C@@H](O)[C@H](O)[C@H]3O)c(O)c(O)c1C2=O | . | . | - | 50µM | . | .
CCOc1cc(C2NC(=O)c3c(sc4c3CCN(C)C4)N2)ccc1OC(=O)c1ccccc1Cl (stereo not given) | ? | - | - | 89µM | . | .
Nc1ccc(-c2c3ccc(=O)cc-3oc3cc(O)ccc23)cc1C(=O)O | ? | ? | - | - | - | ?
CCOC(=O)CN1C(=O)S/C(=C\c2ccc(-c3ccc(C(=O)O)c(Cl)c3)o2)C1=O | - | ? | - | ? | - | ?
SMILES | Pin1 inh | PGK inhibitor | Anesthetic bind | FEN1 inh | B2AR arrestin | BCR signal inh
C=C(C)C(=O)Nc1cccc(C2=NOC3(C2)C[C@@H](C(N)=O)N(C(=O)c2cc([N+](=O)[O-])cc([N+](=O)[O-])c2)C3)c1 (stereo not given in full) | - | 18µM | - | - | - | -
COc1ccc(C(=O)N(Cc2ccco2)Cc2ccco2)c(O)c1 | - | . | . | . | . | .
O=C(O)c1ccc2c(c1)C(=O)/C(=C/c1ccccc1)C2=O | . | - | - | 40µM | - | ?
O=C(Cn1cc(CN(Cc2ccccc2)Cc2ccccc2)nn1)Nc1cc(C(F)(F)F)ccc1Cl | - | . | . | . | . | .
CC(=O)c1ccc(N=Nc2ccc(C)cc2)cc1 | - | - | - | - | - | ?
CC1(C)CCCN(C(=O)c2coc(=O)c(Br)c2)C1 | . | 6.3µM | - | 56µM | - | ?
CCCCCCCCCCCCCCCC[n+]1cccc2ccccc21 | ? | - | ? | 79µM | - | ?
COc1ccc(C2Nc3ccccc3C(=O)N2Cc2ccccc2C(F)(F)F)cc1COc1ccc(NC(C)=O)cc1 (stereo not given) | - | . | . | . | . | .
O/N=C(\c1ccc(Cl)cc1Cl)c1ncc(C(F)(F)F)cc1Cl | - | - | 18µM | ? | - | ?
Cc1ccccc1OCCn1c(=S)[nH]c2c(N)ncnc21 | - | - | - | - | - | -
O=C(COC(=O)c1ccccc1C(=O)c1ccccc1)Nc1cccc([N+](=O)[O-])c1 | - | - | - | - | - | ?
CCCC(=O)C1=C(c2ccc(C)cc2)N(C(=O)CCC)n2cnnc2S1 | - | - | - | - | . | 20µM
O=C(Nc1ccc(C2=NCCN2)cc1)c1ccc(C(=O)Nc2ccc(C3=NCCN3)cc2)c([N+](=O)[O-])c1 | ? | - | - | 40µM | - | ?
CCN(CC(=O)Nc1c(F)cccc1F)C(=O)/C=C/c1ccc(C)o1 | - | - | . | - | - | ?
Cc1ccc(NC(=O)COC(=O)c2ccc(Br)o2)cc1S(=O)(=O)N1CCCCC1 | - | - | . | - | - | -
CN(Cc1ccccc1)c1ccc(/C=C/c2nc3ccccc3s2)cc1 | . | . | . | 35µM | . | .
O=C(CNC(=O)N1CC(=O)Nc2ccccc21)Nc1cc(Cl)ccc1Cl | - | - | - | 40µM | - | ?
O=[N+]([O-])c1ccc([S+](=O)([O-])N2CCN([S+](=O)([O-])c3ccc4c(c3)OCCO4)CC2)c([N+](=O)[O-])c1 | - | . | . | . | . | .
CCCC(=O)C1=C(c2ccc(C)c(C)c2)N(C(=O)CCC)n2c(CC)nnc2S1 | - | - | - | - | . | -
C=C(C)C(=O)Nc1cccc(C2=NOC3(C2)C[C@@H](C(N)=O)N(C(=O)c2ccc(OC)cc2)C3)c1 (stereo not given in full) | 32µM | 2µM | - | ? | - | -
Cn1c(C(=O)N2CCCc3ccccc32)cc2sccc21 | - | - | 13µM | - | - | -
O=[N+]([O-])c1ccc(CNc2ccc(Cl)cc2)s1 | - | - | 14µM | - | ? | ?
COc1cc2c(cc1OC)-c1cc(NC3CCCC3)nc(=O)n1CC2 | - | - | - | - | - | 16µM
COc1ccc(C2Nc3ccccc3C(=O)N2Cc2cccc(-c3ccccc3)c2)cc1COc1ccc(NC(C)=O)cc1 (stereo not given) | - | . | . | . | . | .
N#Cc1nc(Nc2cccc([N+](=O)[O-])c2)nc(NC2CCCC2)n1 | - | . | . | . | . | .
O=C(O)C1Nc2c(Cl)cc(Cl)c(Cl)c2C2C=CCC12 (stereo not given) | . | ? | . | 35µM | . | .
